Inconclusive results are not listed. The source made the active and inactive calls. Unless noted, calls follow the shape of the dose curve; as a rule, active = well fitted curve in the direction sought with a large enough effect in the repeat runs; inconclusive = weak or mixed curves; inactive = no such curve, though single readings can be large; an effect the other way counts as inactive or inconclusive.
Columns and labels:
[1] = qHTS assay to identify small molecule antagonists of the androgen receptor (AR) signaling pathway using the MDA cell line in the presence of 0.5 nM R1881 - cell viability counter screen (AID 1259242); also: nearly all actives have a fitted effect of over 45% in size; also: potency is read from the fitted curve at half-maximal effect
Procedure, shortened: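 Live-cell protease activity was measured by CellTiter-Fluor fluorescence after 30 min. Before that, MDA-kb2 MMTV-luciferase cells had 16 hr at 37C without CO2, exposed to test compounds and 0.5 nM R1881 final.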

[2] = target: Androgen receptor (Homo sapiens) (UniProt P10275); test: qHTS assay to identify small molecule antagonists of the androgen receptor (AR) signaling pathway using the MDA cell line in the presence of 0.5 nM R1881 (AID 1259243); also: nearly all actives have a fitted effect of over 50% in size; also: potency is read from the fitted curve at half-maximal effect
Chain of Androgen receptor (Homo sapiens) (P10275 whole entry, looked up): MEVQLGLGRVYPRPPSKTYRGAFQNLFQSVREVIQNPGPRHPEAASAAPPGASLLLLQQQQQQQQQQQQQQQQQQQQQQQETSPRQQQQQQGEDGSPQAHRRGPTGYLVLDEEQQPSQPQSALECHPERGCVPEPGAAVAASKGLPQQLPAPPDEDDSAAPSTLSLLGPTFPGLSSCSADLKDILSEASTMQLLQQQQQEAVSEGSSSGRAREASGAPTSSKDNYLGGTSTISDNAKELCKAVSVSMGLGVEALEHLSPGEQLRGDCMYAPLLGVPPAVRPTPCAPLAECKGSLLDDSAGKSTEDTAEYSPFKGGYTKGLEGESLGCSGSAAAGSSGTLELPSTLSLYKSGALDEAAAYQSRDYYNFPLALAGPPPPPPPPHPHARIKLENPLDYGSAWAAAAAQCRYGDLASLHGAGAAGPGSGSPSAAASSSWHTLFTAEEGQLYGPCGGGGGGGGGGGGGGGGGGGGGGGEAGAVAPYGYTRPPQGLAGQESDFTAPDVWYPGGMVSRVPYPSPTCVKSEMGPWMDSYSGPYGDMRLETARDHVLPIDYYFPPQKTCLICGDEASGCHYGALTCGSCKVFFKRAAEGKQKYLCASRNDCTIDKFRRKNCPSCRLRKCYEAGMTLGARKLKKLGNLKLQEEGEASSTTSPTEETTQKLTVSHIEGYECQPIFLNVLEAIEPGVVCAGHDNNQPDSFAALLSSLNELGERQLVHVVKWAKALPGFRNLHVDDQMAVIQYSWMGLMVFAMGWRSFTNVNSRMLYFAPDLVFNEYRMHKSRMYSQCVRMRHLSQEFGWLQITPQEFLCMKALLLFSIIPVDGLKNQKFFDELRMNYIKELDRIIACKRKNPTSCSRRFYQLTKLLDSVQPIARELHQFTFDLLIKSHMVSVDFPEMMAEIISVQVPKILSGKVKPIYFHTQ
Procedure, shortened: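 Luminescent reporter readout (ONE-Glo, 30 min, room temperature) after 16 hr co-treatment of MDA-kb2 cells with test compounds and 0.5 nM R1881 final, at 37C without CO2. The MMTV-driven luciferase responds to both AR and GR.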

[3] = qHTS assay to identify small molecule HDAC inhibitors (AID 1259364); also: nearly all actives have a fitted effect of over 45% in size; also: potency is read from the fitted curve at half-maximal effect
Procedure, shortened: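 Luminescence read after 30 min room-temperature HDAC-Glo incubation measures cellular class I/II HDAC activity. Compounds were applied for 2 hr at 37 C to HCT-116 wild-type cells seeded the day before.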

[4] = qHTS assay to identify small molecule HDAC inhibitors - cell viability counter screen (AID 1259365); also: nearly all actives have a fitted effect of over 50% in size; also: potency is read from the fitted curve at half-maximal effect
Procedure, shortened: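 Following a 2hr exposure of overnight-plated wild-type HCT-116 cells to DMSO-delivered compounds, CellTiter-Glo was added and luminescence recorded after 30min at room temperature.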

[5] = qHTS assay to identify small molecule agonists of the sonic hedgehog signaling (Shh) pathway - cell viability counter screen (AID 1259366); also: nearly all actives have a fitted effect of over 50% in size; also: potency is read from the fitted curve at half-maximal effect
Procedure, shortened: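 After a 4hr attachment at 37C, NIH/3T3 cells bearing an integrated Gli1-driven luciferase reporter were dosed with compounds. Treatment lasted 24hr, with the final hour including CellTiter-Fluor for a fluorescence viability measurement.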

[6] = qHTS assay to identify small molecule antagonists of the sonic hedgehog signaling (Shh) pathway - cell viability counter screen (AID 1259367); also: nearly all actives have a fitted effect of over 55% in size; also: potency is read from the fitted curve at half-maximal effect
Procedure, shortened: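 Tox21 library chemicals were tested on a Gli1-Luc NIH/3T3 clone (2,000 cells/well) stimulated by conditioned medium; viability was quantified as fluorescence from CellTiter-Fluor reagent added at 23 hr.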

[7] = qHTS assay to identify small molecule antagonists of the sonic hedgehog signaling (Shh) pathway (AID 1259369; calls by dose curve; also: nearly all actives have a fitted effect of over 45% in size; also: potency is read from the fitted curve at half-maximal effect)
Procedure, shortened: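 Antagonist mode: compound added to 3T3 Gli1-Luc cells followed by conditioned-medium stimulation, 24 h at 37 C, 5% CO2. Inhibition taken as loss of Gli1-driven luciferase luminescence.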

[8] = qHTS assay to identify small molecule agonists of the sonic hedgehog signaling (Shh) pathway (AID 1259368; calls by dose curve;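 also: NIH/3T3-derived 3T3Gli1-Luc cells carrying a stable Gli1-driven firefly luciferase reporter; series mostly up to about 92 µM; nearly all actives have a fitted effect of over 15% in size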)
Procedure, shortened: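 Luminescence was read after 30 min at room temperature with luciferase reagent. Before that, 3T3Gli1-Luc cells (NIH/3T3 clone, stable Gli1-Luc reporter; 2,000/well) were exposed to compounds for 24 hr at 37C, 5% CO2, compounds being added 4 hr post-plating.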

[9] = target: Estrogen receptor (Homo sapiens) (UniProt P03372); test: qHTS assay to identify small molecule antagonists of the estrogen receptor alpha (ER-alpha) signaling pathway using the BG1 cell line in the presence of 0.1 nM 17-beta-estradiol (AID 1259244); also: nearly all actives have a fitted effect of over 50% in size; also: potency is read from the fitted curve at half-maximal effect
Chain of Estrogen receptor (Homo sapiens) (P03372 whole entry, looked up): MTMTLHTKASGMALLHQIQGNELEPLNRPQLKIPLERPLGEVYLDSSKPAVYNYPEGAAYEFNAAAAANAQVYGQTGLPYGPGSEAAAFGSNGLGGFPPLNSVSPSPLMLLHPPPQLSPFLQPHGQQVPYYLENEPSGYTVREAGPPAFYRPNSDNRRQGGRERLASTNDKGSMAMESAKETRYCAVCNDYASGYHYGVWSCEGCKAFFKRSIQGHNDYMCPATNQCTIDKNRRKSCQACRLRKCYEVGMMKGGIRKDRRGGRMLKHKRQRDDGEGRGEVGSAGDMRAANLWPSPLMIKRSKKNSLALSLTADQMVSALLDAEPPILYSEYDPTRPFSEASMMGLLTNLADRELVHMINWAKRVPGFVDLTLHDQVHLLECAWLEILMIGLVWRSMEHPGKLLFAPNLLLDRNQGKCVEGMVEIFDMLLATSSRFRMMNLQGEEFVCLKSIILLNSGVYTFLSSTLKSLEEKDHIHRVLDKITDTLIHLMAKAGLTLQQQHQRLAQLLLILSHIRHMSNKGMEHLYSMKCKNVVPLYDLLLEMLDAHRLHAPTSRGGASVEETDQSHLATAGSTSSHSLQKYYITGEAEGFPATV
Procedure, shortened: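 Luciferase luminescence (ONE-Glo, 30 min at room temperature) was read after 22 hr at 37C exposure to compounds plus 17beta-estradiol at 0.1 nM final. Cells were VM7Luc4E2 with endogenous ER-alpha and an ERE-driven luciferase, pre-cultured 5 days in hormone-depleted medium.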

[10] = qHTS assay to identify small molecule phospholipidosis (PLD) inducers (AID 1259344; active = well fitted curve in the direction sought with a large enough effect; an effect the other way counts as inactive or inconclusive)
Procedure, shortened: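 Image-based: LipidTOX Red pit count/intensity per well and per cell; HepG2, 24 h compound at 37 C, PFA fixation, Hoechst counterstain.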

Measured: Potency

C[C@@H]1O[C@@H](O[C@@H]2C=C3CC[C@@H]4[C@H](CC[C@]5(C)[C@@H](c6ccc(=O)oc6)CC[C@]45O)[C@@]3(C)CC2)[C@H](O)[C@H](O)[C@H]1O
active: [7] 16.8 µM
inactive: [1] | [2] | [3] | [4] | [5] | [6]

CCC(C)c1cc([N+](=O)[O-])cc([N+](=O)[O-])c1OC(=O)C=C(C)C (stereo not drawn)
inactive: [3] | [4] | [8]
active: [1] 61.1 µM | [2] 54.5 µM | [7] 9.69 µM

CC(=O)/C=C/c1ccc2c(c1)OCO2
inactive: [1] | [4] | [8]
active: [2] 68.9 µM | [3] 27.4 µM

C[C@]12CC[C@H](O)C[C@H]1CC[C@@H]1[C@@H]2C[C@@H](O)[C@]2(C)[C@@H](C3=CC(=O)OC3)CC[C@]12O
inactive: [1] | [2] | [3] | [4] | [5] | [6] | [8] | [7]

CCCCCCCCCC[N+](C)(C)CCCCCCCCCC
active: [1] 54.5 µM | [9] 30.6 µM | [4] 68.6 µM | [5] 21.7 µM | [7] 0.969 µM
inactive: [10] | [8]

CC(C)(O)c1cnn2c(-c3ccc(F)c(-c4c(F)cccc4C#N)c3)cnc2n1
inactive: [1] | [3] | [4] | [8]
active: [2] 61.1 µM

CCN(CC)c1c([N+](=O)[O-])cc(C(F)(F)F)c(N)c1[N+](=O)[O-]
active: [2] 27.3 µM | [7] 9.69 µM
inactive: [1] | [3] | [4] | [5] | [6] | [8]

CCOCCOC(C)=O
inactive: [1] | [9] | [10] | [4] | [5] | [6] | [8]

CCC(C)c1cc(C(C)(C)C)cc(-n2nc3ccccc3n2)c1O (stereo not drawn)
inactive: [1] | [2] | [3] | [4] | [5] | [6] | [8] | [7]

COP(=S)(OC)Oc1cc(Cl)c(Br)cc1Cl
inactive: [1] | [3] | [4] | [5] | [6] | [8]
active: [2] 54.5 µM

CC(C)N1C(=O)N(c2ccccc2)CSC1=NC(C)(C)C
active: [2] 54.5 µM
inactive: [1] | [3] | [4] | [5] | [8]

CN(CCCC(O)c1cccnc1)N=O (stereo not drawn)
inactive: [1] | [2] | [4] | [5] | [8] | [7]

N#CCCO
inactive: [1] | [2] | [3] | [4] | [5] | [6] | [8]

O=C1C=CC(=O)c2ccccc21
inactive: [8]
active: [1] 30.6 µM | [2] 19.3 µM | [4] 48.6 µM | [5] 12.2 µM | [6] 15.4 µM

Source: PubChem BioAssay (Tox21)
